{
  "source": "PubChem BioAssay AID1508642",
  "about": "(National Center for Advancing Translational Sciences (NCATS), 2021)",
  "note": "Among all 43,000 compounds or so, about 200 (0.47%) were called active. About 12% were inconclusive and are not listed. This is one part of a sample in which actives are shown more often than they occur. Unmarked numbers belong to inactive results. The call rests on the fitted dose curve; in most records, active means well fitted cell-killing curve with a large enough effect; inconclusive means small, poorly fitted or top-dose-only effect, or effect the other way; inactive means flat fitted curve, though single readings scatter. On the % scale 0 is the no-effect control and ±100 the full control effect; potency means the concentration at half of the fitted maximal effect.",
  "data": [
    {"assay": "Cell viability qHTS assay in S16 Pmp22-F2sN cells; further: nearly all actives have a fitted effect of over 65% in size", "settings": "S16 Pmp22-F2sN Schwann cells (luciferase reporters placed in the Pmp22 gene) viability, CellTiter-Glo, 24 h; series mostly up to 57.5 µM; activity change, negative = cytotoxicity: at the top concentration", "description": "Assay Provider: Jim Inglese Ph.D. National Center for Advancing Translational Science, National Institutes of Health, Rockville, MD CMT is a heterogeneous group of neurological disorders that affect approximately 1 in 2,500 people. In particular, the most common form of CMT, CMT1A is genetically linked to the duplication of the PMP22 gene which leads to Schwann cell overexpression, thus manifesting itself as a typical case of dose-sensitive diseases. To identify small molecule compounds that can mediate the expression of PMP22 we developed a phenotypic assay screening strategy by utilizing genome editing techniques to construct Schwann cell lines containing novel reporter technology to monitor the transcriptional or translational regulation of PMP22. For high sensitivity we use a bioluminescent reporter system embedded in the 3' UTR of the PMP22 gene (S16(c9) Pmp22-F2sN) to identify compounds that inhibit gene expression. […] We can further discriminate the effect of all transcriptionally active molecules on PMP22 translation or stability with an assay that incorporates a short NLuc peptide (HiBiT) at the C-terminus of expressed PMP22 (S16(f8) PMP22-HiBiT) allowing alpha complementation and luminescence detection of membrane-associated PMP22 protein. These assays were screened against the NCATS Sytravon Library Collection. Miniaturization of these assays to 1536-well plate format for quantitative high throughput screening (qHTS) yielded rich data sets immediately from the qHTS assay (S16(c9) Pmp22-F2sN), when compared with data from a cell viability assay (Cell TiterGlo) to identify compounds that decreased the output signals through cellular toxicity to streamline the selection process of actives for subsequent characterization using the HiBiT assay (S16(f8) PMP22-HiBiT).\nCell viability assay in S16 Pmp22-F2sN cells PROTOCOL TABLE (format as described by Inglese J, Shamu CE and Guy RK. 2007) SEQUENCE No. (e.g., 1, 2, 3, etc.); […] (e.g., Cells, Incubation, Reagent, etc.); VALUE and DESCRIPTION. 1. Cells. Add 500-1,000 cells in 4 uL in growth media (DMEM High Glucose, No Phenol Red media + 10% heat-inactivated FBS + 1% Pen/Strep supplemented media) per well into Greiner 1536-well white/solid bottom high base, TC-treated plates. 2. Compounds. Library compounds and controls added at 23nL per well, transferred by Pin Tool. 3. Incubation. Incubate plates at 37C, 5% CO2, 95% RH for 24 h. 4. Reagent. Add 3uL CellTiter-Glo per well of Greiner 1536-well plates. 5. Incubation. Incubate plates at room temperature for 15 min., protect from light. 6. Detector. FLuc luminescence measured using CCD-based camera (Viewlux). NOTES (numbers refer to Sequence numbers above; values are from representative experiments) 6. Luminescence Read: Clear filter; Exposure = 1 sec, Gain = High, Speed = Slow, Binning = 2X REFERENCES: 1. Inglese J, Shamu CE and Guy RK, Reporting data from high throughput screening of small molecule libraries, Nature Chemical Biology, 2007, 3(8): 438-441. doi.org/10.1038/nchembio0807-438 2. Yasgar A, Shinn P, Jadhav A, Auld DS, Michael S, Zheng W, Austin CP, Inglese J and Simeonov A, Compound Management for Quantitative High-Throughput Screening. J. Assoc. Lab. Auto., 2008, 13: 79-89. doi: 10.1016/j.jala.2007.12.004", "units": {"activity change, negative = cytotoxicity": "%"}, "values": [
      {"molecule": "COc1cccc(C(=O)NCc2ccc3c(c2)CCN3C(=O)c2ccncc2)c1", "activity change, negative = cytotoxicity": -2.11},
      {"molecule": "COc1ccc(C)cc1NC(=O)C(=O)NCCc1sc(-c2cccc(C)c2)nc1C", "activity change, negative = cytotoxicity": 15.9},
      {"molecule": "CCOc1ccc(N(Cc2ccccc2)C(=O)c2nc(S(C)(=O)=O)ncc2Cl)cc1", "Potency": "3.55 µM (active)"},
      {"molecule": "COc1ccc(Cl)cc1NC(=O)CCn1c(=O)c2cccn2c2ccccc21", "activity change, negative = cytotoxicity": 8.71},
      {"molecule": "COc1ccccc1CNC(=O)c1ccc(CS(=O)c2ccccc2Cl)o1", "note": "(configuration not stated)", "activity change, negative = cytotoxicity": -6.85},
      {"molecule": "COc1ccc(OC)c(CNC(=O)CN2C(=O)CCn3nc(-c4cn(C)c5ccccc45)cc32)c1", "activity change, negative = cytotoxicity": 2.98},
      {"molecule": "COc1ccccc1CNC(=O)CS(=O)(=O)c1cccc2nsnc12", "activity change, negative = cytotoxicity": 1.47},
      {"molecule": "CC(=O)Nc1cccc(NC(=O)CSc2nccn2Cc2ccc3c(c2)OCO3)c1", "activity change, negative = cytotoxicity": 5.54},
      {"molecule": "CCC(=O)N1CCc2cc(S(=O)(=O)NC(C(=O)Nc3ccc(C(C)=O)cc3)C(C)C)ccc21", "note": "(configuration not stated)", "activity change, negative = cytotoxicity": 1.35},
      {"molecule": "COC(=O)c1c(NC(=O)C(C)Oc2ccc(Cl)c(C)c2)sc(C)c1C", "note": "(configuration not stated)", "activity change, negative = cytotoxicity": 0.0514},
      {"molecule": "COc1ccc(CCNc2nc3c(-c4cccc(F)c4)nnn3c3ccccc23)cc1OC", "activity change, negative = cytotoxicity": -1.72},
      {"molecule": "CCCNC(=O)C1CCN(c2nc3ccc(C)cc3[nH]2)CC1", "activity change, negative = cytotoxicity": 12.1},
      {"molecule": "Cn1ccc2cc(S(=O)(=O)N3CCCC(C(=O)NCc4ccccc4F)C3)ccc21", "note": "(configuration not stated)", "activity change, negative = cytotoxicity": -1.54},
      {"molecule": "CC(C)CC(NS(=O)(=O)c1ccc2c(c1)oc(=O)n2C)C(=O)NCc1ccccc1Cl", "note": "(configuration not stated)", "activity change, negative = cytotoxicity": -2.2},
      {"molecule": "Cc1c(NS(=O)(=O)c2ccc(Cl)cc2)c(=O)n(-c2ccccc2)n1C", "activity change, negative = cytotoxicity": 3.6},
      {"molecule": "O=C(NCCCO)C(=O)Nc1c2c(nn1-c1ccc(F)cc1)CSC2", "activity change, negative = cytotoxicity": -15.3},
      {"molecule": "COc1ccc(NC(=O)CN2C(=O)COc3ccc(S(=O)(=O)N4CCOCC4)cc32)cc1", "activity change, negative = cytotoxicity": 19.3},
      {"molecule": "COc1ccccc1C(=O)Nc1c(C(=O)Nc2ccc(C)cc2)oc2ccccc12", "activity change, negative = cytotoxicity": 8.02},
      {"molecule": "COc1ccc(C2NC(=O)N(C)C3=C2C(=O)N(c2ccc(C(=O)O)cc2)C3)cc1", "note": "(configuration not stated)", "activity change, negative = cytotoxicity": 8.03},
      {"molecule": "CCCNC(=O)CCC(=O)N1Cc2ccccc2Oc2ncccc21", "activity change, negative = cytotoxicity": 0.274},
      {"molecule": "Cc1cccc(C)c1Nc1c(-c2ccccc2O)nc2ncccn12", "activity change, negative = cytotoxicity": -10.5},
      {"molecule": "O=C(CCc1nc(CN2CCN(S(=O)(=O)c3ccc(Br)cc3)CC2)no1)N1CCCCC1", "activity change, negative = cytotoxicity": -20.1},
      {"molecule": "Cc1cccc(OCC(=O)N(Cc2ccc(C(C)C)cc2)Cc2ccco2)c1C", "activity change, negative = cytotoxicity": -22},
      {"molecule": "COc1cc(C(=O)N2CCN(C(=O)COc3cccc(C)c3)CC2)cc(OC)c1OC", "activity change, negative = cytotoxicity": 8.68},
      {"molecule": "CCOc1ccc(N(Cc2ccccc2)C(=O)c2nc(SCC)ncc2Cl)cc1", "activity change, negative = cytotoxicity": -13.1},
      {"molecule": "CCN(Cc1ccccc1)S(=O)(=O)c1ccc2c(c1)CCCN2C(C)=O", "activity change, negative = cytotoxicity": -7.49},
      {"molecule": "COc1c(Cl)cc(Cl)cc1C(=O)Nc1cccc2cccnc12", "activity change, negative = cytotoxicity": 3.69},
      {"molecule": "COC(=O)c1ccc(NC(=O)CSc2n[nH]c(-c3ccccc3)n2)cc1", "activity change, negative = cytotoxicity": 13.3},
      {"molecule": "Cc1ccccc1NC(=O)c1cc2c([nH]c1=O)CC(C)(C)CC2=O", "activity change, negative = cytotoxicity": 10.8},
      {"molecule": "COc1cc(C(=O)NCC(c2ccc(Cl)cc2)N2CCOCC2)cc(OC)c1OC", "note": "(configuration not stated)", "activity change, negative = cytotoxicity": 0.597},
      {"molecule": "CCOc1ccc(NC(=O)CCC(=O)N2CC(C)Oc3ccc(C)cc32)cc1", "note": "(configuration not stated)", "activity change, negative = cytotoxicity": 6.01},
      {"molecule": "COc1ccc(-n2c(SC)nc3sc4c(c3c2=O)CCN(C(C)=O)C4)cc1", "activity change, negative = cytotoxicity": 2.85},
      {"molecule": "Cc1c(C)n(Cc2ccc(Cl)cc2)c2ccc(C(=O)NCCc3ccc(S(N)(=O)=O)cc3)cc12", "activity change, negative = cytotoxicity": -7.69},
      {"molecule": "COc1ccc(CN2CCc3nc(Nc4ccccc4)ncc3C2)c(OC)c1OC", "activity change, negative = cytotoxicity": -0.963},
      {"molecule": "COc1cc(OC)c(NC(=O)c2cc(S(=O)(=O)N3CCCC3)cn2C)cc1Cl", "activity change, negative = cytotoxicity": 1.12},
      {"molecule": "COC(=O)c1ccc(NC(=O)c2cc(S(=O)(=O)N3CCC(C)CC3)cn2C)cc1", "activity change, negative = cytotoxicity": -14.5},
      {"molecule": "CSc1oc(-c2cccs2)nc1S(=O)(=O)c1ccc(Br)cc1", "activity change, negative = cytotoxicity": -0.0965},
      {"molecule": "COc1ccc(CCNC(=O)CCCn2c(=O)c3ccccc3n(Cc3ccc(C)cc3)c2=O)cc1OC", "activity change, negative = cytotoxicity": 15.9},
      {"molecule": "Cc1c(Cl)cccc1NC(=O)CCS(=O)(=O)c1ccc2c(c1)oc(=O)n2C", "activity change, negative = cytotoxicity": -29},
      {"molecule": "Cc1ccc(CN2CCc3nc(N4CCN(C)CC4)ncc3C2)cc1", "activity change, negative = cytotoxicity": 1.27},
      {"molecule": "CCCc1cc(=O)n2[nH]c(NCc3ccc(CC)cc3)nc2n1", "activity change, negative = cytotoxicity": -6.76},
      {"molecule": "CCc1nn(CC(=O)N2CCN(c3ccc(Cl)cc3)CC2)c(=O)c2cc3occc3n12", "activity change, negative = cytotoxicity": 1.57},
      {"molecule": "O=C(Cn1ncn2nc(-c3cccs3)cc2c1=O)NCc1cccc(Br)c1", "activity change, negative = cytotoxicity": -7.84},
      {"molecule": "COc1ccc(N2CCN(S(=O)(=O)c3ccc(-c4coc(C)n4)cc3)CC2)cc1", "activity change, negative = cytotoxicity": -6.43},
      {"molecule": "Cc1ccc(Nc2c(-c3ccc(Cl)cc3)nc3sccn23)c(C)c1", "activity change, negative = cytotoxicity": 28.2},
      {"molecule": "CCOc1ccc(C(NC(=O)c2cc(OC)c(OC)c(OC)c2)c2cc(Cl)c3cccnc3c2O)cc1", "note": "(configuration not stated)", "Potency": "1.78 µM (active)"},
      {"molecule": "CCOc1ccc(-c2cc3nc(C4CCN(C(=O)OC(C)(C)C)CC4)c(C(=O)Nc4ccc(C(=O)OC)cc4)cn3n2)cc1", "activity change, negative = cytotoxicity": 4},
      {"molecule": "CCC(=O)N1CCc2cc(CNS(=O)(=O)c3ccc(Br)s3)ccc21", "activity change, negative = cytotoxicity": -3.99},
      {"molecule": "COc1ccc(CCNC(=O)c2cn(C)c3ccc(S(=O)(=O)N(C)C4CCCCC4)cc3c2=O)cc1OC", "activity change, negative = cytotoxicity": -12.3},
      {"molecule": "O=C(CSc1oc(-c2ccc(F)cc2)nc1S(=O)(=O)c1ccc(Br)cc1)NC1CCCCC1", "activity change, negative = cytotoxicity": 2.8},
      {"molecule": "CCOc1cc(C2C(C(=O)Nc3ccc(OC)cc3)=C(C)Nc3nc(SC)nn32)ccc1O", "note": "(configuration not stated)", "activity change, negative = cytotoxicity": -26.7},
      {"molecule": "Cc1ccc(NC(=O)Cn2nnc3sc4c(c3c2=O)CCC(C)C4)cc1", "note": "(configuration not stated)", "activity change, negative = cytotoxicity": 10.1},
      {"molecule": "CCCCN(CCCNC(=O)c1cc(Nc2ccccc2OC)nc2ccccc12)c1ccccc1", "activity change, negative = cytotoxicity": 9.74},
      {"molecule": "O=c1cc(CSc2ncn[nH]2)[nH]c2ccc(F)cc12", "activity change, negative = cytotoxicity": 0.415},
      {"molecule": "Cc1cccc(C(=O)N2c3nc(-c4ccco4)nn3C3(CCCCC3)[C@@H]3CCCC[C@@H]32)c1", "activity change, negative = cytotoxicity": 3.56},
      {"molecule": "Cc1nnc(SCc2cc(=O)c3cc(F)ccc3[nH]2)n1C", "activity change, negative = cytotoxicity": 12.3},
      {"molecule": "CCS(=O)(=O)N1CCc2cc(C(=O)N3CCN(c4ccccc4OC)CC3)ccc21", "activity change, negative = cytotoxicity": -23.9}
    ]}
  ]
}
